The values below come from paper PMC4336329 (PLoS ONE, 2015).

The whole screen tested about 310,000 compounds, of which about 14,000 (4.5%) showed an effect of 50% or more. The effect is printed as a negative number. The sample holds strong results, similar compounds and a random draw of the others, so the mix is not that of the screen.
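Also: peak tail current of the secondary pulse compared with the same well before compound.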

The target of the experiment is human ether-à-go-go-related gene (hERG) potassium channel (human, UniProt Q12809). As to the kind of experiment: primary screen, population patch clamp on CHO cells stably expressing hERG; higher = less effect of the substance.
Sequence of human ether-à-go-go-related gene (hERG) potassium channel (Q12809 whole entry, looked up): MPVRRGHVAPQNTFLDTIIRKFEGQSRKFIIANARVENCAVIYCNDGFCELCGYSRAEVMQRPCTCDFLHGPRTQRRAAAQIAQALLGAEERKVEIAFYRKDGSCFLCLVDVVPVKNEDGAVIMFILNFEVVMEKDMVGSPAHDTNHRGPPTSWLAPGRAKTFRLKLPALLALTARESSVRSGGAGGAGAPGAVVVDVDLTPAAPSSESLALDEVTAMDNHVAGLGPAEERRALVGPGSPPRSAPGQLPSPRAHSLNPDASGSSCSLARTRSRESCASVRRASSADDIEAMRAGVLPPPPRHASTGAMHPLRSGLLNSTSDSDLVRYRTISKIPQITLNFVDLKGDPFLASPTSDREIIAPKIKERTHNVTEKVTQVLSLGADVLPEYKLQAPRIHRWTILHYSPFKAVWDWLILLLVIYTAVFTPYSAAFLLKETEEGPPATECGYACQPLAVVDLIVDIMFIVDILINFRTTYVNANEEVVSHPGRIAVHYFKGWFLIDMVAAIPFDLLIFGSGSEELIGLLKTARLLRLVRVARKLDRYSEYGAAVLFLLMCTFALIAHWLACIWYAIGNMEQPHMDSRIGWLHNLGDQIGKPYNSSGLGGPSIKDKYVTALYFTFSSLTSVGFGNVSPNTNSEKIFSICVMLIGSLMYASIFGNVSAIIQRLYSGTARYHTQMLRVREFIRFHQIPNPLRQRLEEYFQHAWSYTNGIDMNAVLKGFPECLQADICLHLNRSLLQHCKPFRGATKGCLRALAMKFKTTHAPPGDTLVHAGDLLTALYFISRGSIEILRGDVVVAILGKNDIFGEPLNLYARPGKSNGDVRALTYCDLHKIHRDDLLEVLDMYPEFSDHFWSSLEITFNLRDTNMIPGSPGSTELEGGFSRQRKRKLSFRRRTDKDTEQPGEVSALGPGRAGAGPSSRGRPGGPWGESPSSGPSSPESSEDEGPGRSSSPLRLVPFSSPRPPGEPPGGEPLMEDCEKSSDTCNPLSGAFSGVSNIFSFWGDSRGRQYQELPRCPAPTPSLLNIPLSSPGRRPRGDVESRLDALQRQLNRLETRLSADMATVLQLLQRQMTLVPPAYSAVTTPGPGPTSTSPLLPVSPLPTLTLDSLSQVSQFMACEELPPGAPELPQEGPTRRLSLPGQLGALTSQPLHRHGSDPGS
In the case of `COCC(C)NC(=O)CSc1nc2nn(-c3ccccc3)c(=O)c-2c2n1CCCCC2` (centres unmarked), the “hERG current change (%, negative = inhibition) at 10uM” value is listed as 8.5%.
`COc1ccc(NC(=O)C2CCC(CNS(=O)(=O)c3csc(C(N)=O)c3)CC2)cc1OC` (centres unmarked): the “hERG current change (%, negative = inhibition) at 10uM” value was 15.3%.
For `CCOc1ccc(CN2CCN(Cc3cc4ccccc4o3)CC2CCO)cc1` (centres unmarked), the “hERG current change (%, negative = inhibition) at 10uM” value is on record as -80.4%.
As for `Cn1c(=O)c2c(nc(N3CCCCC3)n2C)n(C)c1=O`, the “hERG current change (%, negative = inhibition) at 10uM” value is -21.5%.
With `Br.CCn1c(=N)n(CC(=O)c2ccc(Cl)c(Cl)c2)c2ccccc21`, the “hERG current change (%, negative = inhibition) at 10uM” value is recorded as -51.4%.
The same measure for `Cc1sc2ncnc(Sc3nnnn3-c3ccc(Cl)cc3)c2c1C`: 11.2%; for `COc1ccccc1N1CCN(C(=O)C(CC(C)C)NC(=O)C2CCCCC2)CC1` (centres unmarked): -16.6%.
On to `CCOC(=O)C1CCN(C(=O)COC(=O)CSc2ccc([N+](=O)[O-])cc2)CC1`, for which the “hERG current change (%, negative = inhibition) at 10uM” value was -39.5%.
Take `CC1CCC(C(C)C)C(OC(=O)C[n+]2cccc(C(N)=O)c2)C1.[Cl-]` (centres unmarked): the “hERG current change (%, negative = inhibition) at 10uM” value is given as 7.66%.
As to `CC1(C)CC(=O)c2c(O)cc(OCC(=O)Nc3ccc(CCO)cc3)cc2O1`, the “hERG current change (%, negative = inhibition) at 10uM” value was determined as -21.4%.
Consider `CC(C)CCn1c(CN(C)Cc2ccccc2)nc2c1c(=O)n(C)c(=O)n2C`, for which the “hERG current change (%, negative = inhibition) at 10uM” value was found to be -43.9%.
The same measure for `Cc1nc2ccccc2nc1Nc1cccc(Cl)c1`: 9.24%; for `CCc1cc(=O)oc2cc(C)c3c(C)coc3c12`: 16.3%; for `Cc1cccc(-c2cc3nc4c(c(N5CCC6(CC5)OCCO6)n3n2)CCCC4)c1`: 10.2%.
Take `O=C(NCCS(=O)(=O)N1CCN(c2ccccc2F)CC1)c1ccc(Cl)cc1`: the “hERG current change (%, negative = inhibition) at 10uM” value is on record as -55.5%.
In the case of `COc1cccc(/C=C/C(=O)c2ccc3c(c2)OCO3)c1OC`, the “hERG current change (%, negative = inhibition) at 10uM” value is given as 1.82%.
For `Cc1nn(CC(=O)NCCCN2CCCCC2)c(=O)c2cc(-c3ccccc3)nn12`, the “hERG current change (%, negative = inhibition) at 10uM” value is listed as -49.4%.
For the compound `CCN(CC)CCNC(=O)CCn1nc(-c2ccc(Cl)cc2)ccc1=O`, the “hERG current change (%, negative = inhibition) at 10uM” value is on record as -34.4%.
Turning to `O=C(Nc1ccccc1N1CCOCC1)c1ccc(S(=O)(=O)NCc2ccco2)cc1`, the “hERG current change (%, negative = inhibition) at 10uM” value is -15.7%.
Regarding `O=C(Nc1cccc(S(=O)(=O)N2CCCCCC2)c1)C1CCN(C(=O)c2ccc(Cl)cc2)CC1`, the “hERG current change (%, negative = inhibition) at 10uM” value is -41.9%.
Turning to `CCOC(=O)N1CCN(Cc2nc3cc([N+](=O)[O-])ccc3n2CC)CC1`, the “hERG current change (%, negative = inhibition) at 10uM” value was -51.9%.
In the case of `CCC(C)NCC(=O)Nc1cc(S(=O)(=O)N(CC)c2ccccc2)ccc1Cl` (centres unmarked), the “hERG current change (%, negative = inhibition) at 10uM” value was -78.8%.
With `COc1ccc(C(CNC(=O)c2cccc(NS(=O)(=O)c3ccc(C)c(F)c3)c2)N(C)C)cc1` (centres unmarked), the “hERG current change (%, negative = inhibition) at 10uM” value is recorded as -62.6%.
Then `Cc1cc(C)c(NC(=O)CN(C)CC(=O)N(C)CC(=O)Nc2c(Cl)cccc2Cl)c(C)c1`, with 9.65%; and `COc1cc(C(=O)N2CCCN(c3nc4cc(C)ccc4cc3C#N)CC2)cc(OC)c1OC`, with -53.5%.
Turning to `OCCC1CN(Cc2ccc3ncccc3c2)CCN1Cc1ccccc1` (centres unmarked), the “hERG current change (%, negative = inhibition) at 10uM” value was determined as -14.8%.
`COCCOc1cc(N)c(Cl)cc1Cl`: the “hERG current change (%, negative = inhibition) at 10uM” value is on record as 15.5%.
As to `Cl.O=C(CN1CCN(c2ccc(F)cc2)CC1)NCc1cccs1`, the “hERG current change (%, negative = inhibition) at 10uM” value stood at -15.4%.
For the compound `COc1ccc(C2(O)CN(c3ccccc3)C3=[N+]2CCS3)cc1OC.[Br-]` (centres unmarked), the “hERG current change (%, negative = inhibition) at 10uM” value came out at 1.7%.
For `COc1cccc(CNC(=O)CCC2CCCN(C(=O)c3ccoc3C)C2)c1` (centres unmarked), the “hERG current change (%, negative = inhibition) at 10uM” value was 5.6%.
Turning to `Cc1cc(Nc2ccccc2Cl)c2ccccc2n1`, the “hERG current change (%, negative = inhibition) at 10uM” value was -64.2%.
In the case of `CCc1ccc2oc(C(=O)N3CCN(c4ccc(OC)cc4)CC3)cc(=O)c2c1`, the “hERG current change (%, negative = inhibition) at 10uM” value was found to be -36.7%.
`CCCN1Cc2cccc(C(=O)NC(CC(=O)OCC)c3ccc(OCC)c(OC)c3)c2C1=O` (centres unmarked): the “hERG current change (%, negative = inhibition) at 10uM” value is -31.2%.
`CC(C)O.COC(=O)Nc1ccc2c(c1)N(C(=O)CCN1CCN3CCCC3C1)c1ccccc1CC2.Cl.O` (centres unmarked): the “hERG current change (%, negative = inhibition) at 10uM” value was 1.43%.
For the compound `O=C(c1ccc2nc3ccc(Cl)cc3c(=O)n2c1)N1CCC2(CC1)OCCO2`, the “hERG current change (%, negative = inhibition) at 10uM” value is -40.3%.
Then `CCCOC(=O)c1ccc(NS(=O)(=O)c2cccs2)cc1`, with -6.88%; and `O=C(CCc1ccccc1)NNC(=O)c1ccco1`, with 5.99%; and `O=C(CN(Cc1ccc(Br)cc1)S(=O)(=O)c1ccccc1)NCc1ccncc1`, with -68.8%.
Then `Br.CCc1nnc2n1N=C(c1cccc([N+](=O)[O-])c1)CS2`, with -32.1%; and `CNC(=O)c1ccc(OCc2ccccc2)c(OC)c1`, with 3.11%.
Then `Cc1ccc2c(c1)S/C(=C\c1cccc[n+]1C)N2CCO.[I-]`, with -0.805%; and `CC(C)NC(=O)CSc1nnc(-c2ccc(C(C)(C)C)cc2)n1C`, with -7.38%.
On to `CCOc1cccc(NC(=O)CSc2nc(C)c3c(c2C#N)CCCC3)c1`, for which the “hERG current change (%, negative = inhibition) at 10uM” value is given as 0.331%.
`OCCN1CCN(c2ncnc3c2c(-c2ccccc2)cn3-c2ccc(F)cc2)CC1`: the “hERG current change (%, negative = inhibition) at 10uM” value is -74.3%.
